The structures appear in SMILES notation. Records with an inconclusive call do not appear. Active and inactive are the calls of the source. Unless noted, calls follow the shape of the dose curve; as a rule, active = well fitted inhibition curve with a large enough effect; inconclusive = small, poorly fitted or top-dose-only effect; inactive = flat fitted curve, though single readings scatter.

Assay [1] in a line: AP1 Signaling Pathway (AID 357; active = well fitted curve in either direction with a large enough effect, not every such curve was filed as active;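 also: ME-180 reporter cells stimulated with EGF at its EC50 level; % is scaled to controls: 0 for no effect and ±100 for the full control effect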). Summed up: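 Cells are seeded overnight, exposed to compound titrations and an EC50 level of EGF for 5 hours at 37 °C, then loaded with CCF4 dye for 2.5 hours. Beta-lactamase activity under the AP-1 element is read as a blue/green ratio.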
The nature of assay [2]: NFAT Signaling Pathway (AID 444; active = well fitted curve in either direction with a large enough effect, not every such curve was filed as active;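 also: carbachol stimulus at about its EC50 of 1 µM final; % is scaled to controls: 0 for no effect and ±100 for the full control effect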). As to conditions: Jurkat NFAT-bla M1, carbachol, beta-lactamase ratio, 5 h; at 17.2 µM (top of the series) unless noted. The procedure, abridged: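 Jurkat cells carrying an NFAT-driven β-lactamase reporter and co-transfected muscarinic M1 receptor were treated with compound plus carbachol (1 uM final, an EC50 level) for 5 h at 37 °C. CCF4 loading followed for 1 h at RT; 460/530 nm ratio gave %activity.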

Assay [3] can be described thus: Stat Signaling Pathway (AID 446; active = well fitted curve in either direction with a large enough effect, not every such curve was filed as active;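 also: ME-180 cervical cancer cells given 40 pM IL-6 alongside compound; SIE-controlled beta-lactamase reporter measured as 460/530 nm FRET emission ratio; % is scaled to controls: 0 for no effect and ±100 for the full control effect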). The procedure, abridged:
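Emission at 460 and 530 nm (excitation 405 nm) reports SIE-controlled beta-lactamase in ME-180 cells. Cells received compound with 40 pM IL-6 for 5 hrs at 37 C; data scaled between 300 pM IL-6 and 125 nM JAK-inhibitor controls.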

Assay [4] deals with Glucocorticoid receptor (Homo sapiens) (UniProt P04150). Briefly: GR-GFP Redistribution (AID 450;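 active = compounds whose dose series gives a full or clear partial fitted curve of increased nuclear translocation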; also: potency is read from the fitted curve at half-maximal effect). As to conditions: U2OS GR-GFP nuclear translocation, laser cytometry, 2 h.
Assay [5] shares this target. Briefly: GR-EFC Redistribution (AID 451; calls by dose curve; also: potency is read from the fitted curve at half-maximal effect). The conditions noted are these: CHO-K1 GR-EFC translocation, beta-gal luminescence, 2 h. Summed up:
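CHO-K1 cells stably expressing nuclear-localized β-gal enzyme acceptor and GR fused C-terminally to the enzyme donor fragment; ligand-driven nuclear translocation restores β-gal by complementation. Compounds titrated up to 46 uM final, 2 h at 37 °C; luminescence read.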

The target of assay [6] is Mitogen-activated protein kinase 10 (Mus musculus) (UniProt Q61831). Briefly: JNK3 AlphaScreen Assay (AID 530; active = well fitted curve in either direction with a large enough effect, not every such curve was filed as active;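 also: kinase came from lysate of stimulated human HepG2 cells; signal reports phosphorylation of biotinylated GST-cJun 1-79 at Ser73 with 10 µM ATP; % is scaled to controls: 0 for no effect and ±100 for the full control effect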). The procedure, abridged: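 Phosphorylation of biotinylated GST-cJun(1-79) at Ser73 is measured by AlphaScreen proximity luminescence. Enzyme is JNK3 in HepG2 lysates activated with interleukin-1beta and tumor necrosis factor alpha; ATP is 10 uM final.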
Background: In Alpha technology, singlet oxygen from a donor bead excites a nearby acceptor bead.

Assay [7] has as its target 3',5'-cyclic-AMP phosphodiesterase 4B (Homo sapiens) (UniProt Q07343). Briefly: qHTS Assay for Inhibitors of PDE-IV (AID 607; active = well fitted activation curve with a large enough effect in the main read-out, with a control signal flat, not every such curve was filed as active; also: % of control where 0% means no effect). Summed up: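 The readout is membrane depolarisation from a cAMP-sensing CNG channel, detected with a potential dye at ex 535/em 590. Cells were HEK293-derived (endogenous PDE-IV) at 1000 cells/well, titrated up to 22.9 uM final.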
(Quantitative high-throughput screening tests each substance at several concentrations.)

A short description of assay [8]: qHTS Assay for Lipid Storage Modulators (AID 1519; calls by dose curve). The conditions noted are these: Drosophila S3 cells, BODIPY lipid droplet/cell ratio, laser cytometry, cells loaded with oleic acid; for activity change, negative = inhibition: at 25.7 µM (top of the series). The procedure, abridged: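 Cells seeded at 5,000 per well were treated with compounds over a concentration series and loaded with oleic acid (400 uM, as added). Lipid droplet fluorescence (488 nm excitation, 500-530 nm channel) was read by laser-scanning cytometry and normalized to 20 uM Triacsin C.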

Another assay concerns CP191. Briefly: qHTS profiling for inhibitors of Plasmodium falciparum proliferation (AID 504749). Also: nearly all actives have a fitted effect of over 60% in size. Also: potency is read from the fitted curve at half-maximal effect.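 As to activity, negative = inhibition: 0% = DMSO vehicle and full inhibition = artemisinin control.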 The conditions noted are these: P. falciparum in erythrocytes, SYBR Green DNA, 72 h; series mostly up to 12.8 µM. Summed up: (§1)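 Quantitative HTS: compounds pinned into medium, infected erythrocytes added (0.3% parasitemia, 2.5% hematocrit), 72 h culture at 37 C under 5% CO2. Saponin/Triton lysis with SYBR Green I, overnight RT, then fluorescence read.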

The test system of another assay is CP238. The assay is described as above. As to conditions: P. falciparum in erythrocytes, SYBR Green DNA, 72 h; series mostly up to 12.8 µM. Summed up:
as §1

The next assay concerns CP250. Described as above. As to conditions: P. falciparum in erythrocytes, SYBR Green DNA, 72 h; series mostly up to 12.8 µM. Summed up:
as §1

The next assay concerns CP256. The assay is described as above. As to conditions: P. falciparum in erythrocytes, SYBR Green DNA, 72 h; series mostly up to 12.8 µM. Summed up:
as §1

For the next assay, the system named is FAB9. Described as above. The conditions noted are these: P. falciparum in erythrocytes, SYBR Green DNA, 72 h; series mostly up to 12.8 µM. Summed up: as §1
For another assay, the system named is JCK. The description is as above. As to conditions: P. falciparum in erythrocytes, SYBR Green DNA, 72 h; series mostly up to 12.8 µM. The procedure, abridged:
as §1

For another assay, the system named is PC49. The description is as above. As to conditions: P. falciparum in erythrocytes, SYBR Green DNA, 72 h; series mostly up to 12.8 µM. Summed up:
as §1

The target in assay [9] is Ubiquitin carboxyl-terminal hydrolase 1 (Homo sapiens) (UniProt O94782). The assay is described as follows: Inhibitors of USP1/UAF1: Pilot qHTS (AID 504865).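 Also: rhodamine fluorescence freed from ubiquitin-rhodamine substrate followed over time; top concentration of the series differs between compounds; % is scaled to controls: 0 for no effect and ±100 for the full control effect; nearly all actives have a fitted effect of over 35% in size.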 The procedure, abridged: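 USP1/UAF1 complex at 1 nM preincubated 15 min at room temperature with compound, then Ub-Rho substrate added at 150 nM final. Fluorescence (480/540 nm) read kinetically in 50 mM HEPES pH 7.8, 0.5 mM EDTA, 1 mM TCEP, 0.1 mg/ml BSA, 0.01% Tween-20.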

Assay [10] is described as follows: qHTS profiling for inhibitors of Plasmodium falciparum proliferation (AID 504749). Also: potency is read from the fitted curve at half-maximal effect.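 As to activity, negative = inhibition: 0% = DMSO vehicle and full inhibition = artemisinin control.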 As to all read-outs here: nearly all actives have a fitted effect of over 60% in size. The conditions noted are these: P. falciparum in erythrocytes, SYBR Green DNA, 72 h; for activity, negative = inhibition: at 12.8 µM (top of the series). The procedure, abridged: as §1
The subject of a further assay is CP217. The description is as above. The conditions noted are these: P. falciparum in erythrocytes, SYBR Green DNA, 72 h; series mostly up to 12.8 µM. The procedure, abridged:
as §1

The test system of another assay is SC27B. The assay is described as above. The conditions noted are these: P. falciparum in erythrocytes, SYBR Green DNA, 72 h; series mostly up to 12.8 µM. Summed up: as §1
The test system of another assay is C2A. The assay is described as above. The conditions noted are these: P. falciparum in erythrocytes, SYBR Green DNA, 72 h; series mostly up to 12.8 µM. Summed up:
as §1

Where [11] appears, read: measured here: cell count channel max response.
Setting [12] is: measured here: lipid channel max response.

Chain of Glucocorticoid receptor (Homo sapiens) (P04150 whole entry, looked up): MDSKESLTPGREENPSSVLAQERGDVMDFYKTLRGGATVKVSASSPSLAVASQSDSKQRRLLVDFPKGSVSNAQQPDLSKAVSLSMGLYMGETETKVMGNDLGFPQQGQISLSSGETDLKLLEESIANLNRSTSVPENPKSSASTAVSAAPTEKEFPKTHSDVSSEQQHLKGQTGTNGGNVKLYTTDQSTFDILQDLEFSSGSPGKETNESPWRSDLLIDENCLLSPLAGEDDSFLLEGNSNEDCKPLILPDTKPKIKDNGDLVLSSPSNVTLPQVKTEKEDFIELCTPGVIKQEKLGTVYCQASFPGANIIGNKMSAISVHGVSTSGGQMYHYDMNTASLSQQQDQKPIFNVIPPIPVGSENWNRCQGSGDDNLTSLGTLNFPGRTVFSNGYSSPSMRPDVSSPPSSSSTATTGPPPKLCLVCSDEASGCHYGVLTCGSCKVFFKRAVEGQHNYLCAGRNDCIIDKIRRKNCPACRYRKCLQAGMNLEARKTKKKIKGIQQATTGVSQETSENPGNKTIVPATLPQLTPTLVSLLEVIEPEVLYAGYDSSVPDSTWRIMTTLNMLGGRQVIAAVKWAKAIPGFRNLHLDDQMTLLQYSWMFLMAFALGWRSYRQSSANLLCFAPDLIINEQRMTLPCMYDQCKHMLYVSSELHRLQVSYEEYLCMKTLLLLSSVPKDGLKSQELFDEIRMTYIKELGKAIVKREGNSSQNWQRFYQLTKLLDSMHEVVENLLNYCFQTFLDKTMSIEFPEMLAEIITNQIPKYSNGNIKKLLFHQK
Chain of Ubiquitin carboxyl-terminal hydrolase 1 (Homo sapiens) (O94782 whole entry, looked up): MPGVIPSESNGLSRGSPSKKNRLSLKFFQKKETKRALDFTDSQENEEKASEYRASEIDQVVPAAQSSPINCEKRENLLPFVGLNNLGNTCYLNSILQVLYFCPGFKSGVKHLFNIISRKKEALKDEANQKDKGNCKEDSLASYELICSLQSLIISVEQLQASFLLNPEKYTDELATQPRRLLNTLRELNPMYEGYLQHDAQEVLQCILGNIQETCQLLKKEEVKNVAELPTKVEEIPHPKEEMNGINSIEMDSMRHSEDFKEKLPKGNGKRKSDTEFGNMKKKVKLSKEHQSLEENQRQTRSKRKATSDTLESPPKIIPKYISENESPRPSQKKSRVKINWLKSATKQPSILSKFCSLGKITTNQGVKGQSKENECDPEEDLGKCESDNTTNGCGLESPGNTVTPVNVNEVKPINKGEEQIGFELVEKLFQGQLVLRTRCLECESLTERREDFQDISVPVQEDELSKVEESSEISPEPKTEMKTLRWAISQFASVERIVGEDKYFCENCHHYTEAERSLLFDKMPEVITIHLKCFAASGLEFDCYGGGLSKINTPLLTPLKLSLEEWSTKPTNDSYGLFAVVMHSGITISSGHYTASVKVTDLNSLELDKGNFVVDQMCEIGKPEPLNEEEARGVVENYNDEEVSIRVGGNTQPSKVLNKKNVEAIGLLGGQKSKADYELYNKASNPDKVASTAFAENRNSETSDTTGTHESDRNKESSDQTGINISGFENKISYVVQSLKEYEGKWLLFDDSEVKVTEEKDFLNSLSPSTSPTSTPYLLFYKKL
Chain of 3',5'-cyclic-AMP phosphodiesterase 4B (Homo sapiens) (Q07343 whole entry, looked up): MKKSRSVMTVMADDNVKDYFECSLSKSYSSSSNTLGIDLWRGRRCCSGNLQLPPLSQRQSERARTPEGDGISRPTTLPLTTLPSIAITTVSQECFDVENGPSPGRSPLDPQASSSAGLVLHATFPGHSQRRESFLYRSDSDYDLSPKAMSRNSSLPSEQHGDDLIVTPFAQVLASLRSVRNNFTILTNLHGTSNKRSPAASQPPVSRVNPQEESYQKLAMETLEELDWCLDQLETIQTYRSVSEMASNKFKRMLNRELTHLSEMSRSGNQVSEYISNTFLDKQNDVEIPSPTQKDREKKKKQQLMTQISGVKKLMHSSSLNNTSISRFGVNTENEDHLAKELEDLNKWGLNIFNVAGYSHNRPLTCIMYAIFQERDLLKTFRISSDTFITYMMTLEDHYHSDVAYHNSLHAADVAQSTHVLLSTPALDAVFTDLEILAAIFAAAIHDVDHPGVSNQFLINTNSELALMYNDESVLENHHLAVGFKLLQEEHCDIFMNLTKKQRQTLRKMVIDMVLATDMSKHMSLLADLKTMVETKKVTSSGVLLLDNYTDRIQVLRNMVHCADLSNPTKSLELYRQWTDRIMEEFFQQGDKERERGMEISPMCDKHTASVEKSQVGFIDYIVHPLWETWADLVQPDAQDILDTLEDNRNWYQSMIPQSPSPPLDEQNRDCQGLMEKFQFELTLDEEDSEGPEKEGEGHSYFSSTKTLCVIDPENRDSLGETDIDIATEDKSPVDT

Consider `C=C1c2c(Cl)ccc(O)c2C(O)=C2C(=O)[C@@]3(O)C(O)=C(C(N)=O)C(=O)[C@@H](N(C)C)[C@@H]3[C@@H](O)[C@H]12`, for which the outcome in assay [1], in assay [3] and in assay [7] was inactive. The activity change, negative = inhibition was -26.3% (inactive) in [2] and 1.11% (inactive) in [8]. For the same compound, the Potency in assay [4] and in assay [5] was > 20.6 µM (inactive) in each case. The Potency entry (in assay [6]; in the assay with CP191; in the assay with CP238; with CP250; with CP256; with FAB9) was “inactive” throughout. Moreover, the Potency result in the assay with JCK and in the assay with PC49 was “inactive” throughout. Also, the max response is -8.18% in assay [8] (setting [11]) and -8.74% in assay [8] (setting [12]).

As to `CC(C)(C)NC[C@@H](O)COc1ccccc1C1CCCC1`, the outcome in assay [1] and in assay [3] was inactive. Also, the activity change, negative = inhibition is -6.56% (inactive) in [2] and 1.2% (inactive) in assay [8]. The Potency in assay [4] was 4.85 µM (active); in assay [5], > 20.6 µM (inactive); in [10] (parasite line B) it was 3.16 µM (active); in the assay on CP217, 3.16 µM (active); in the assay on CP238 it was 3.16 µM (active); in the assay with CP256 it was 3.98 µM (active). In addition, the Potency was 3.16 µM (active) in the assay with JCK, 2.24 µM (active) in the assay on PC49 and 3.55 µM (active) in the assay on SC27B. In addition, the Potency result in assay [6] and in [9] was “inactive” in each case. In addition, the max response was -14.9% in assay [8] (setting [11]) and -12.5% in [8] (setting [12]).

Consider `CC1=CC(=O)C2=C(C)CC[C@@H]3[C@@H](OC(=O)[C@H]3C)[C@H]12`, for which the outcome in assay [1], in assay [3] and in [7] was inactive. The activity change, negative = inhibition is -23.2% (inactive) in assay [2] and 0.93% (inactive) in assay [8]. Besides, the Potency in [4] and in assay [5] was > 20.6 µM (inactive) in each case. The Potency result in assay [6] and in assay [9] was “inactive” throughout. Further, the max response was -15.8% in assay [8] (setting [11]) and -14.8% in assay [8] (setting [12]).

For the compound `C[C@H]1CS(=O)(=O)CCN1/N=C\c1ccc([N+](=O)[O-])o1`, the result in assay [1], in [3] and in assay [7] was inactive. In addition, the activity change, negative = inhibition in assay [2] was 1.33% (inactive); in assay [8], -3.89% (inactive). The Potency in assay [4] and in [5] was > 20.6 µM (inactive) in each case. Besides, the Potency result (in assay [6]; in [9]; in the assay with C2A; in the assay with CP191; in the assay with CP217; in the assay with CP238) was “inactive” throughout. Also, the Potency entry with CP250, in the assay on CP256, in the assay with FAB9, with JCK, in the assay on PC49 and in the assay on SC27B was “inactive” in each case. The results for the max response in [8] (setting [11]) and in assay [8] (setting [12]) were -15.4% and -17.6%, respectively. Besides, the activity, negative = inhibition is -17.9% (inactive) in assay [10] (parasite line A) and -12.5% (inactive) in assay [10] (parasite line B).

As for `N[C@H](Cc1cc(I)c(Oc2ccc(O)c(I)c2)c(I)c1)C(=O)O`, the compound was called inactive in [1], in [3] and in assay [7]. Also, the values for the activity change, negative = inhibition in assay [2] and in assay [8] were -4.32% (inactive) and -1.62% (inactive), respectively. For the same compound, the Potency in assay [4] and in [5] was > 20.6 µM (inactive) each time. Moreover, the Potency entry in assay [6] was “inactive”. The max response was 8.52% in assay [8] (setting [11]) and 3.42% in [8] (setting [12]).

On to `CC[C@H](C)C(=O)O[C@@H]1C[C@H](C)C=C2C=C[C@H](C)[C@@H](CC[C@H]3C[C@@H](O)CC(=O)O3)[C@H]21`, for which the compound was classed as inactive in [1], in assay [3] and in assay [7]. Moreover, the figures for the activity change, negative = inhibition in assay [2] and in [8] were 11.4% (inactive) and -5.83% (inactive), respectively. For the same compound, the Potency in assay [4] and in assay [5] was > 20.6 µM (inactive) each time. For the same compound, the Potency result in [6] and in assay [9] was “inactive” each time. Also, the max response in assay [8] (setting [11]) was -1.87%; in [8] (setting [12]) it was -8.58%.

For the origin of these results see PubChem BioAssay (NCATS).
